Laboratory results published in PubChem BioAssay (Tox21).
Results filed as inconclusive are left out. Activity calls are given as the source filed them. Unless noted, the call rests on the fitted dose curve; in most records, active means well fitted curve in the direction sought with a large enough effect in the repeat runs; inconclusive means weak or mixed curves; inactive means no such curve, though single readings can be large; an effect the other way counts as inactive or inconclusive.

Tests used:
[1] = qHTS assay for small molecule agonists of the p53 signaling pathway (AID 651631; calls by dose curve; further: nearly all actives have a fitted effect of over 15% in size; further: potency means the concentration at half of the fitted maximal effect)
Summary of the method: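 Fluorescence intensity from cleaved LiveBLAzer B/G substrate (2 h, room temperature) served as the signal. Beforehand, HCT-116 reporter cells bearing p53 response elements were treated 16 h at 37 °C with DMSO-dissolved compounds.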

[2] = qHTS assay for small molecules that induce genotoxicity in human embryonic kidney cells expressing luciferase-tagged ATAD5 (AID 651632); further: nearly all actives have a fitted effect of over 15% in size; further: potency means the concentration at half of the fitted maximal effect
Summary of the method: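 Increased luciferase signal from ATAD5-tagged reporter cells indicates DNA-damage-driven ATAD5 induction. HEK293T cells are treated for 16 hr at 37C before detection with Amplite.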

[3] = qHTS assay for small molecule agonists of the p53 signaling pathway - cell viability (AID 651633; calls by dose curve; further: nearly all actives have a fitted effect of over 30% in size; further: potency means the concentration at half of the fitted maximal effect)
Summary of the method: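 p53RE-bla cells were treated with compound for 16 hours at 37 C. Cytotoxicity was then measured as CellTiter-Glo luminescence after 30 min at room temperature.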

[4] = qHTS assay for small molecules that induce genotoxicity in human embryonic kidney cells expressing luciferase-tagged ATAD5 - cell viability (AID 651634; calls by dose curve; further: nearly all actives have a fitted effect of over 25% in size)
Summary of the method: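 Cytotoxicity counterscreen in HEK293T cells bearing an ATAD5-luciferase reporter: live-cell protease activity measured by CellTiter-Fluor fluorescence after 15.5 hr compound exposure.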

[5] = qHTS assay for small molecule disruptors of the mitochondrial membrane potential - cell viability (AID 720634; calls by dose curve;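 further: human HepG2 liver cancer cells; series mostly up to about 83 µM; nearly all actives have a fitted effect of over 20% in size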)
Summary of the method: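 After overnight attachment at 37 C, HepG2 cells received compound or DMSO vehicle for 1 hr. Viability is then taken from ATP-driven luminescence following a 30 min room-temperature CellTiter-Glo step.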

[6] = qHTS assay for small molecule disruptors of the mitochondrial membrane potential (AID 720635); further: potency means the concentration at half of the fitted maximal effect
Summary of the method: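 HepG2 cells exposed to compound 1 hr at 37C, then Mito-MPS dye 30 min. Ratio read of aggregate (540/590 nm) versus monomer (490/535 nm) fluorescence.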

[7] = qHTS assay to test for compound auto fluorescence at 590 nm (red) in HepG2 cells (AID 720674)
Summary of the method: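 Fluorescence at 590 nm emission following 540 nm excitation was recorded from HepG2 wells one hour after compound transfer, with DMSO-only wells as vehicle and Rose Bengal sodium equivalency as the scale.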

[8] = qHTS assay to test for compound auto fluorescence at 535 nm (green) in HepG2 cells (AID 720675)
[9] = qHTS assay to test for compound auto fluorescence at 460 nm (blue) in HEK293 cells (AID 720678)
Summary of the method: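 Triamterene serves as the blue fluorophore standard. Compound signal at 405/460 nm is read in HEK293 wells (2,000 cells, 10% dialyzed FBS) after overnight treatment at 37C.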

[10] = qHTS assay to test for compound auto fluorescence at 590 nm (red) in HEK293 cells (AID 720679)
Summary of the method: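 We plated HEK293 cells in 10% dialyzed FBS medium, let them adhere for 4-5 hr, then added 23 nL compound. Overnight at 37C and 5% CO2 preceded fluorescence measurement at 540/590nm.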

[11] = qHTS assay to test for compound auto fluorescence at 535 nm (green) in HEK293 cells (AID 720680)
[12] = qHTS assay to test for compound auto fluorescence at 460 nm (blue) in HEK293 cell free culture (AID 720681)
Summary of the method: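 Compounds were added to cell-free DMEM with 10% FBS and fluorescence read directly. The blue channel used 405 nm excitation and 460 nm emission, with triamterene as the reference fluorophore.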

[13] = qHTS assay to test for compound auto fluorescence at 535 nm (green) in HEK293 cell free culture (AID 720682)
Summary of the method: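 Intrinsic compound fluorescence is measured in culture medium containing 10% FBS, with excitation at 485 nm and detection at 535 nm, referenced to fluorescein.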

[14] = qHTS assay to test for compound auto fluorescence at 590 nm (red) in HEK293 cell free culture (AID 720683)
Summary of the method: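 Cell-free wells of DMEM with 10% FBS received compound, and intrinsic fluorescence was read at excitation/emission 540/590 nm. Values expressed as equivalence to Rose Bengal sodium.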

[15] = qHTS assay to test for compound auto fluorescence at 590 nm (red) in HepG2 cell free culture (AID 720684)
Summary of the method: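 Compound was pinned into wells holding MEM with 10% FBS and no cells, and red fluorescence was read at Ex/Em 540/590 nm. Signal is expressed as auto fluorescence equivalency relative to Rose Bengal sodium.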

[16] = qHTS assay to test for compound auto fluorescence at 460 nm (blue) in HepG2 cell free culture (AID 720685)
Summary of the method: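 Compound (23 nL) or DMSO pinned into cell-free MEM with 10% FBS; blue fluorescence read at 405/460 nm excitation/emission, expressed as auto-fluorescence equivalency to triamterene.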

[17] = qHTS assay to test for compound auto fluorescence at 535 nm (green) in HepG2 cell free culture (AID 720686)
[18] = qHTS assay to test for compound auto fluorescence at 460 nm (blue) in HepG2 cells (AID 720687)
Summary of the method: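 HepG2 cells in MEM with 10% FBS, attached overnight at 37 C, were exposed to compound or DMSO for 1 hr at 37 C, 5% CO2. Blue fluorescence was read at 405/460 nm, with triamterene as reference fluorophore.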

[19] = target: Glucocorticoid receptor (Homo sapiens) (UniProt P04150); experiment: qHTS assay to identify small molecule agonists of the glucocorticoid receptor (GR) signaling pathway (AID 720691; active means well fitted activation curve with a large enough effect in the signal ratio in the repeat runs, not every such curve was filed as active; the % refers to the signal ratio)
Chain of Glucocorticoid receptor (Homo sapiens) (P04150 whole entry, looked up): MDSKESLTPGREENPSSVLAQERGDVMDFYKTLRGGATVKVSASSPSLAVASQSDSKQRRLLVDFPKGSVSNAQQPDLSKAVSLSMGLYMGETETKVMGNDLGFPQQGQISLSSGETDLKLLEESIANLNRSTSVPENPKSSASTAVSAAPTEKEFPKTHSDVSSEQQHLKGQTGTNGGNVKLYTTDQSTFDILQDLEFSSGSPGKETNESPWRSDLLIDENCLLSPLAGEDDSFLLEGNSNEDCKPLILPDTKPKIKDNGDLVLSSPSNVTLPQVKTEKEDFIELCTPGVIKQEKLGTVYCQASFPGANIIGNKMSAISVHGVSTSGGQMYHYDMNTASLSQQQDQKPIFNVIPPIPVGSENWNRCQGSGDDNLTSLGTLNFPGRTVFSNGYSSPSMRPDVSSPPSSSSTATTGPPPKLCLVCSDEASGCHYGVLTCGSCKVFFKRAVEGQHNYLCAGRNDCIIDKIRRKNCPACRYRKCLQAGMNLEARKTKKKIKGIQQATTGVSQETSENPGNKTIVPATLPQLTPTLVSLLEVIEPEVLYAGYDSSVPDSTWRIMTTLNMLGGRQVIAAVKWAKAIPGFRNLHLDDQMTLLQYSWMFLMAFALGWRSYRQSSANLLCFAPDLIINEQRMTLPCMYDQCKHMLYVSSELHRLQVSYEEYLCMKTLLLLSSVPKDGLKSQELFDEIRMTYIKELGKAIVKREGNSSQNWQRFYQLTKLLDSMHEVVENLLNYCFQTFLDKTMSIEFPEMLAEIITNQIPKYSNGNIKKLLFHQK
Summary of the method: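 Agonist mode in a HeLa line carrying a GRE-controlled beta-lactamase reporter. Compounds act for 18 h at 37 C before a 2 h room-temperature FRET substrate step and fluorescence reading.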

[20] = target: Glucocorticoid receptor (Homo sapiens) (UniProt P04150); experiment: qHTS assay to identify small molecule antagonists of the glucocorticoid receptor (GR) signaling pathway (AID 720692; active means well fitted inhibition curve with a large enough effect in the signal ratio in the repeat runs, not every such curve was filed as active; the % refers to the signal ratio)
Summary of the method: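 Cells plated, rested 4 h at 37 C/5% CO2; compounds in DMSO pin-transferred; dexamethasone added to 5 nM final; 18 h at 37 C; B/G FRET substrate added, 2 h room temperature; fluorescence measured.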

Measured: Potency

Nc1ccc(S(=O)(=O)NCc2ccccc2)cc1
inactive: all assays above

CC1=C2[C@@H]([C@H](C)CC[C@H]2/C=C(\C)C(=O)O)[C@H](O)C1
inactive: all assays above

Cc1ccc2nc(N)[nH]c(=O)c2c1Sc1ccncc1
active: [1] 2.66 µM | [3] 1.88 µM
not listed: [14] | [19] | [20]
inactive: all other assays above

CC(C)(O)CCc1ccccc1
not listed: [20]
inactive: all other assays above

CCCCCCC(O)CCCCCCCCCCC(=O)OC (configuration not stated)
not listed: [16] | [18] | [20]
inactive: all other assays above

CCCC(=O)OC(=O)CCC
not listed: [19] | [20]
inactive: all other assays above

CC(=O)OCCC1CCCCC1
inactive: all assays above

COC(=O)CC(C(C)=O)C(=O)OC (configuration not stated)
not listed: [14]
inactive: all other assays above

O=C(O)c1cccc(Oc2ccccc2)c1
not listed: [16]
inactive: all other assays above

CCCCCCCC(=O)OCCCCCC
not listed: [13] | [18]
inactive: all other assays above

COC(CC(C)CCCC(C)(C)O)OC (configuration not stated)
not listed: [14]
inactive: all other assays above

C[C@@H]1C[C@H]2[C@@H]3CCC4=CC(=O)C=C[C@]4(C)[C@@]3(F)[C@@H](O)C[C@]2(C)[C@@]1(O)C(=O)COP(=O)(O)O
not listed: [19] | [20]
inactive: all other assays above

CC(CO)(CO)C(=O)O
not listed: [19] | [20]
inactive: all other assays above

COC(=O)c1sccc1S(N)(=O)=O
not listed: [20]
inactive: all other assays above

CN=C(N)NC(=O)Nc1c(C)cccc1C
not listed: [16]
inactive: all other assays above

CC(C)C(O)C(C)(C)CO (configuration not stated)
not listed: [14]
inactive: all other assays above

Nc1ccn([C@H]2CS[C@@H](CO)O2)c(=O)n1
not listed: [14]
inactive: all other assays above

O=S(=O)(Cl)c1c(Cl)cccc1Cl
not listed: [18]
inactive: all other assays above

O=C(NS(=O)(=O)/C=C/c1ccccc1)c1ccc(F)cc1Cl
active: [1] 21.7 µM | [2] 15.4 µM | [6] 68.6 µM
not listed: [13] | [19] | [20]
inactive: all other assays above

CC(C)N=C=NC(C)C
inactive: all assays above

C=C(C)C(=O)OCCC(F)(F)C(F)(F)C(F)(F)C(F)(F)C(F)(F)C(F)(F)F
not listed: [14]
inactive: all other assays above

CS(=O)(=O)c1ccc([C@@H](C[C@H]2CCC(=O)C2)C(=O)Nc2cnccn2)cc1Cl
not listed: [18]
inactive: all other assays above

CC12CC3CC(C)(C1)CC(N)(C3)C2
not listed: [16] | [18]
inactive: all other assays above

CC(=O)OCC(C)C
not listed: [19]
inactive: all other assays above

CCCCCCOC(=O)CCCCC
not listed: [16]
inactive: all other assays above

O=NN(CCCl)C(=O)NCCCl
active: [1] 1.19 µM
not listed: [14]
inactive: all other assays above

O=C1OC[C@H](Cc2cccc(O)c2)[C@H]1Cc1cccc(O)c1
active: [6] 8.24 µM
not listed: [13]
inactive: all other assays above

CC[C@H]1OC(=O)[C@H](C)[C@@H](O[C@H]2C[C@@](C)(OC)[C@@H](O)[C@H](C)O2)[C@H](C)[C@@H](O[C@@H]2O[C@H](C)C[C@H](N(C)C)[C@H]2O)[C@](C)(O)C[C@@H](C)C(=O)[C@H](C)[C@@H](O)[C@]1(C)O
not listed: [14] | [16] | [19] | [20]
inactive: all other assays above

Nc1nc(-c2ccc([N+](=O)[O-])cc2)cs1
active: [6] 3.1 µM
inactive: all other assays above
